Hits are enriched below; roughly 2% of the tested compounds scored in any of these assays.
LYPLA1 inh = blocks human lysophospholipase 1, a PME1 counter-screen; O75608; recombinant LYPLA1, FP-Rh probe fluorescence polarization; inhibition, % at 5.9 µM; 320,000 compounds, 0.16% hits; AID 2174;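 active = inhibition above the mean of all tested compounds plus 3 SD, set per campaign, cut at about 14% in these data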;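 also: inhibitors block serine hydrolase probe labeling of LYPLA1 so polarization falls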
Fam108B inh = blocks mouse Fam108B hydrolase in RBBP9 counter-screen. inhibition, % at 9.51 µM. AID 1947. 300,000 compounds, 0.33% hits. recombinant Fam108B, FP-Rh probe fluorescence polarization;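 active = inhibition above the screen mean inhibition plus 3 SD, computed separately per campaign, cut at about 18% in these data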;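 also: inhibitors lower polarization as less probe binds the enzyme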
PREPL inh = human PREPL enzyme inhibition | 320,000 compounds, 0.68% hits | Q4J6C6 | inhibition, % at 5.96 µM | AID 2751 | recombinant PREPL, fluorescence polarization activity-based probe; in the data active = inhibition above about 43%
GSTO1 inh = GSTO1 inhibition, counter-screen for RBBP9 inhibitors; P78417; recombinant GSTO1, activity-based probe fluorescence polarization; inhibition, % at 5.96 µM; 300,000 compounds, 1.1% hits; AID 1974;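 active = inhibition above the campaign mean inhibition plus 3 SD, cut at about 35% in these data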
Target sequence (P78417 whole entry, looked up): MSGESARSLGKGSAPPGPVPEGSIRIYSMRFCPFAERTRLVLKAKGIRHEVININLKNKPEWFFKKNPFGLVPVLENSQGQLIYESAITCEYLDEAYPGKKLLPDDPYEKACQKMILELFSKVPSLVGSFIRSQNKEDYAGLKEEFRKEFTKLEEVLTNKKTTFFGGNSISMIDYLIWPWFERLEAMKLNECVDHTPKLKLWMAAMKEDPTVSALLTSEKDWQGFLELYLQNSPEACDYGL
LYPLA2 inh = counter-screen for PME1 inhibitors: inhibitors of human LYPLA2; O95372; recombinant LYPLA2, FP-Rh probe fluorescence polarization; inhibition, % at 5.9 µM; 320,000 compounds, 0.38% hits; AID 2177;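 active = inhibition above the screen-wide mean plus 3 SD, limit set per campaign, cut at about 26% in these data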
Target sequence (O95372 whole entry, looked up): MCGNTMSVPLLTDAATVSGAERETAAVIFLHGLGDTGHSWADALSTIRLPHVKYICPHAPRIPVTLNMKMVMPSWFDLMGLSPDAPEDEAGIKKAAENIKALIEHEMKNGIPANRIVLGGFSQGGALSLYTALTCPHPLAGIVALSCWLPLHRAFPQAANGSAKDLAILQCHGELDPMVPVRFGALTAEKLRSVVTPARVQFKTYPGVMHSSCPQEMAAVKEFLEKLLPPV
PME-1 primary = PME-1 (human) inhibition; Q9Y570; recombinant PME-1, FP-Rh probe fluorescence polarization; inhibition, % at 5.9 µM; 320,000 compounds, 0.53% hits;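 active = inhibition above the campaign mean of all compounds plus 3 SD, cut at about 26% in these data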;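 also: competitive labeling of PME-1 active site by serine hydrolase directed probe; inhibitors block probe labeling so polarization falls and inhibition rises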
Large screens that a line does not name were inactive; ! = not active in a repeat.

CCCN(CC(=O)Nc1ccccc1C)C(=O)COC(=O)CSc1ccc([N+](=O)[O-])cc1	PME-1 primary 28
Cc1ccc(NC(=O)COn2nnc3ccc(S(=O)(=O)N(C)C)cc32)cc1F	GSTO1 inh 36
CCCOc1ccc(/C=N/NC(=S)Nc2ccccc2[N+](=O)[O-])c(O)c1	PME-1 primary 30
CCN(CC)C(=O)c1ccc(Oc2ccc([N+](=O)[O-])cc2Cl)cc1	none
COc1ccc(/C=C(/NC(=O)c2ccccc2OC)C(=O)Nc2ccc(C(=O)O)cc2)cc1	none
CCOc1ccc(OCCCC(=O)NCCc2ccc(OC)cc2)cc1	none
CC(C)OCCCNC(=S)NNC(=O)C(c1ccccc1)c1ccccc1	none
CCOc1ccc(N2C(=O)CS/C2=C(\C(Cl)=C(Cl)Cl)[N+](=O)[O-])cc1	GSTO1 inh 51
O=C1Nc2ccc(C(F)(F)F)cc2N2CCCC12 (centres undefined)	GSTO1 inh 38
COc1ccccc1CCNC(=O)c1ccc(NC(=O)CC2SC(N3CCCCC3)=NC2=O)cc1 (centres undefined)	none (no result: Fam108B inh, GSTO1 inh)
Cn1c(=O)n(C)c2cc(N3CCOCC3)c(NC(=O)c3ccc(F)cc3)cc21	none
CCOC(=O)c1cc(C#N)c(SCC(N)=O)[nH]c1=O	GSTO1 inh 36
Cc1cc(C)n2nc(SCc3cc(=O)oc4ccc5ccccc5c34)nc2n1	PREPL inh 47
O=C(O)c1ccccc1-c1ccccc1C(=O)Nc1ccc(-c2nc3cc(Cl)ccc3o2)cc1	PME-1 primary 31
COc1ccc2[nH]c(C(=O)N3CCN(Cc4ccccc4)CC3)cc2c1OC	none
CCOc1ccc(N(CC(=O)Nc2ccc(OC)cc2OC)S(=O)(=O)c2c(C)[nH]c(=O)[nH]c2=O)cc1	none
Cc1ccc(C)c(-n2c(SCC(=O)NC(C(=O)O)C(C)C)nnc2-c2cccc(Cl)c2)c1 (centres undefined)	none
CCN(CC)CCCNc1nc2ccccc2[nH]1	none
CSCc1ccc(C(=O)NC(C)c2cnn(-c3ccccn3)c2C)o1 (centres undefined)	none
N#C/C(=N\Nc1ccc(Cl)c(Cl)c1)C(=O)C1CC1	PME-1 primary 34
Nc1c(/C=C2/C=CC(=O)C(O)=C2)c(=O)nc2sc(CC(=O)N3CCCCC3)nn12	GSTO1 inh 41.5
CCNC(=O)CSc1nnc(-c2ccccc2Br)n1-c1cccc(C(F)(F)F)c1	none
C[C@]12CC[C@@H]3c4cc(O)c(O)cc4CC[C@H]3[C@@H]1CC[C@@H]2O	GSTO1 inh 42.4
CCC1Sc2ccc(S(=O)(=O)CCC(=O)Nc3ccc(NC(C)=O)cc3)cc2NC1=O (centres undefined)	none
O=c1[nH][nH]c2cc(=O)n(-c3cccc(C(F)(F)F)c3)nc12	PME-1 primary 37
Cc1cc(C)cc(NC(=O)CSc2nnc(CNC(=O)c3ccco3)n2C)c1	none (no result: Fam108B inh, GSTO1 inh)
Cc1c(CCO)c(=O)[nH]n1S(=O)(=O)c1ccccc1	none
COc1ccc(-c2c/c(=N\c3nc(-c4ccccc4)c(C)s3)c3ccccc3o2)cc1O	PME-1 primary 30.7
Cc1ccc(-c2nn(-c3ccccc3)cc2C=O)o1	none
Oc1cc(Br)ccc1C=Nc1ccc(N2CCCCC2)cc1	GSTO1 inh 53.0
NC(=O)C1CCCN(C(=O)c2ccc3c(c2)NC(=O)CS3)C1 (centres undefined)	none (no result: Fam108B inh, GSTO1 inh)
CC1(C)CCCN(C(=O)c2ccc3c(c2NCCO)C(=O)c2ccccc2C3=O)C1	PREPL inh 53.4
Cc1ccc(Cl)cc1N1CCN(C(=O)Cc2ccc(-n3c(=O)[nH]c4ccsc4c3=O)cc2)CC1	LYPLA2 inh 34
CCOc1ccc(S(=O)(=O)Nc2ncn[nH]2)cc1	none
CCCCNc1cc(NC(C)=O)cc2cc(OC)c(OC)cc12	GSTO1 inh 35
O=C(O[C@@H]1OC2COC(=O)c3cc(O)c(O)c(O)c3-c3c(cc(O)c(O)c3O)C(=O)O[C@@H]([C@H]1O)[C@@H]2O)c1cc(O)c(O)c(O)c1	PREPL inh 54, GSTO1 inh 73
O=c1c(/C=N/N2CCOCC2)c(C(F)(F)F)[nH]n1-c1ccccc1	none
CCN(CC)C(=S)Sc1c(-c2ccccc2)c2cc(Cl)ccc2[nH]c1=O	PME-1 primary 35
CCCCn1[nH]c(-c2ccccc2)cc1=O	GSTO1 inh 57.3
Cc1nn(-c2ccccc2)c2ncc(C(=O)c3cc(Cl)ccc3O)cc12	PME-1 primary 29
O=C(C1=C[C@H](c2ccc3c(c2)OCO3)C[C@H](OCc2ccc(CO)cc2)O1)N1CCN(Cc2ccc3c(c2)OCO3)CC1	none
N#Cc1nc(COc2ccccc2F)oc1NCCCn1ccnc1	GSTO1 inh 36
COc1ccc(N=CC2=C(Nc3ccc(OC)cc3)c3c(C)nn(-c4ccccn4)c3CC2)cc1	LYPLA1 inh 50, Fam108B inh 47, PREPL inh 72, GSTO1 inh 84, LYPLA2 inh 49, PME-1 primary 57
O=C(C1=C[C@H](c2ccc(C(F)(F)F)cc2)C[C@H](OCc2ccc(CO)cc2)O1)N1CCOCC1	none
CCc1ccc(OC)c(S(=O)(=O)Nc2ccc(Cc3ccncc3)cc2)c1	PME-1 primary 27
O=C(COc1ccccc1)Nc1ccc(-c2ccc(N3CCOCC3)nn2)cc1	none
O=C1CN(C(=O)c2cc3ccccc3oc2=O)C(c2ccccc2)c2cc(F)ccc2N1 (centres undefined)	PME-1 primary 34
N#Cc1c(-c2ccccc2)nc(SCC(=O)Nc2nnc(C(F)(F)F)s2)[nH]c1=O	GSTO1 inh 67
CCCCN(CC)C(=O)c1oc2ccc(S(=O)(=O)N3CCCC3)cc2c1C	none
Cc1ccc(N=Nc2c(N)n(-c3ccccc3)[nH]c2=O)cc1	PME-1 primary 35
CCOc1cc(C(c2c(C)[nH][nH]c2=O)c2c(C)[nH][nH]c2=O)ccc1OCc1ccc([N+](=O)[O-])cc1	none
COCCN(C)C(=O)CC1C(=O)NCCN1CC(c1ccccc1)c1ccccc1 (centres undefined)	none
COc1ccc(CCNC(=O)c2cccc(S(=O)(=O)N3CCc4ccccc4C3)c2)cc1	none (no result: Fam108B inh, GSTO1 inh)
COC(=O)NC(NS(=O)(=O)c1ccccc1)(C(=O)OC)C(F)(F)F (centres undefined)	GSTO1 inh 36
COCC1CCCCN1C(=O)c1cccc(OC2CCN(C(=O)C3CC3)CC2)c1 (centres undefined)	none
CCOc1cc(N2CCOCC2)c(OCC)cc1NC(=O)COC(=O)COc1ccc(C#N)cc1	none
COc1ccc(Nc2ccc(OC)cc2)cc1	GSTO1 inh 36.0
COc1cc(/C=C/c2ccc3cccc(O)c3n2)c(Br)cc1O	PME-1 primary 28
COc1ccc(CCNc2nc(-c3ccc(F)cc3)c(CC(=O)O)s2)cc1OC	none
COc1ccc(Nc2ccc(Nc3ccc(OC)cc3)nn2)cc1	none
CCOC(=O)N1CCC(N2C(=O)c3ccccc3C2Nc2cc(C)cc(C)c2)CC1 (centres undefined)	none
Cc1ccc2c(c1)CCCN2C(=O)CCc1nc2ccccc2c(=O)[nH]1	none (no result: Fam108B inh, GSTO1 inh)
COc1ccc(Cc2nnc(SCC(=O)c3ccc(OC)cc3)o2)cc1	GSTO1 inh 37
COCCn1nnnc1CN(CCc1ccccc1)Cc1cc2cc(OC)ccc2[nH]c1=O	PREPL inh 54
Nc1ccc(NC(=O)c2ccccc2)c2c1C(=O)c1ccccc1C2=O	none
Cc1ccc(C(=O)NCC(c2ccc(F)cc2)N2CCOCC2)s1 (centres undefined)	none (no result: LYPLA1 inh, Fam108B inh, GSTO1 inh, LYPLA2 inh, PME-1 primary)
Cc1noc(C)c1C(=O)NCc1ccccc1F	none
CN(C(=O)COC(=O)c1ccccc1C(=O)N1CCN(c2ccccc2)CC1)c1ccccc1	none
